Hits are enriched below; roughly 4.2% of the tested compounds scored in any of these assays.
Mtb FBA inh: Mtb fructose-bisphosphate aldolase inhibition; AID 588726; 2.3% of 360,000 active; P9WQA3; inhibition, % at 1 µM; purified M. tuberculosis FBA, fluorescence read-out;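 note: 0% = vehicle and 100% = reference inhibitor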
Target sequence (P9WQA3 whole entry, looked up): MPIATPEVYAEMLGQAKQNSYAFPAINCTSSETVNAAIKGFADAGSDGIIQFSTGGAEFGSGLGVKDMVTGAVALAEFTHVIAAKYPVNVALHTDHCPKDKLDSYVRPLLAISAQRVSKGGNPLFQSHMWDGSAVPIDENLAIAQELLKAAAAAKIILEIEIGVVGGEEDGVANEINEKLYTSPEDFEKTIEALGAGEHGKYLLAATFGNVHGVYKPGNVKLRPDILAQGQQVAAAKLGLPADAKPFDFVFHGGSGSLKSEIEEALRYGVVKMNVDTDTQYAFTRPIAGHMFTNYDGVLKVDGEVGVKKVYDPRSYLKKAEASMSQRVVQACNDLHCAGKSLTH
BJeLR viability: kills HRASV12-expressing BJeLR cells; BJeLR (HRASV12) viability, CellTiter-Glo ATP luminescence, 48 h; inhibition, % (concentration not given with the values); 0.17% of 300,000 active; in the data active = inhibition above about 50%
PrPC TRFRET: inhibitors of human cell surface prion protein PrPC. P04156. TR-FRET read-out. 0.43% of 370,000 active. inhibition, % at 13.8 µM; in the data active = inhibition above about 24%; note: 0% = median of the test wells and 100% = reference compound wells
GDH-TPI counter-1: counter-screen for M. tuberculosis FBA inhibitors: GDH-TPI coupled enzymes; GDH-TPI coupled enzyme counterscreen, NADH absorbance; inhibition, % at 4.8 µM; 1.2% of 360,000 active; AID 588335; in the data active = inhibition above about 30%;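 note: 0% = DMSO wells and 100% = wells lacking the enzyme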
RecA intein inh: blocks M. tuberculosis RecA intein splicing. P9WHJ3. 0.75% of 290,000 active. AID 2221. cell-free RecA intein splicing, fluorescence. inhibition, % (concentration not given with the values); in the data active = inhibition above about 30%;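 note: 0% = vehicle wells and 100% = reference inhibitor control wells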
Mtb FBA inh conf: Mtb FBA inhibition, confirmed; shares compounds with Mtb FBA inh; purified M. tuberculosis FBA, fluorescence read-out; inhibition, % at 1 µM; 78% of 5,600 active; AID 651616;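 note: 0% = vehicle wells and 100% = reference inhibitor wells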
GDH-TPI counter-2: GDH-TPI inhibition counter-screen for FBA inhibitors; inhibition, % at 1 µM; 81% of 5,600 active; AID 652141; shares compounds with Mtb FBA inh; GDH-TPI coupled enzyme counterscreen, fluorescence; in the data active = inhibition above about 10%
GDH-TPI DR: GDH-TPI dose response counter-screen for Mtb FBA | GDH-TPI coupled enzyme assay, fluorescence, artifact counterscreen | IC50, µM | 79% of 170 active | AID 652145 | shares compounds with Mtb FBA inh; call rule not given here
* hit, by the source's call. Cut-off read from the data, not from the text of the source, unless noted: active = inhibition above about 27%; inactive = the rest.

Results for COC(=O)c1ccc2ccn(CC(=O)NC3CCCCC3)c2c1 ?
Mtb FBA inh: 70.5*; BJeLR viability: -3.1; PrPC TRFRET: -7.2; GDH-TPI counter-1: 1.9; RecA intein inh: 1.9; Mtb FBA inh conf: -2.9; GDH-TPI counter-2: -1.0

What do the screens show for `Cc1ccccc1-c1nc(C#N)c(N2CCC(C)CC2)o1`?
Mtb FBA inh: 47.6*; BJeLR viability: 2.2; PrPC TRFRET: -5.6; GDH-TPI counter-1: 11.8; RecA intein inh: 14.6; Mtb FBA inh conf: 50.7*; GDH-TPI counter-2: 45.6*

What do the screens show for `CC(C)(O)c1cc2ccc(C#Cc3ccsc3)cc2c(=O)o1`?
Mtb FBA inh: 50.5*; PrPC TRFRET: -0.1; GDH-TPI counter-1: 8.5; Mtb FBA inh conf: 32.2*; GDH-TPI counter-2: 30.9*

How did COc1cccc(C2C3=C(CC(C)(C)CC3=O)Nc3n[nH]c(C)c32)c1 (stereo unspecified) do in these assays?
Mtb FBA inh: 42.6*; BJeLR viability: 4.9; PrPC TRFRET: -4.5; GDH-TPI counter-1: 12.7; RecA intein inh: 0.3; Mtb FBA inh conf: 160.8*; GDH-TPI counter-2: 131.0*

How did COc1ccccc1-c1coc2c(CN3CCOCC3)c(O)ccc2c1=O do in these assays?
Mtb FBA inh: 73.1*; BJeLR viability: 3.9; PrPC TRFRET: 3.9; GDH-TPI counter-1: 20.3; RecA intein inh: -1.9; Mtb FBA inh conf: 152.7*; GDH-TPI counter-2: 123.7*

Results for CCCCNc1c(-c2cccc(-c3ccc(OC)cc3)c2)nc2ccc(C)cn12 ?
Mtb FBA inh: 30.7*; BJeLR viability: -4.4; PrPC TRFRET: 12.5; GDH-TPI counter-1: 5.7; RecA intein inh: 0.7; Mtb FBA inh conf: 6.6; GDH-TPI counter-2: 2.3

Results for C=CCN1[C@H](C#N)[C@@H](c2ccc(Br)cc2)[C@H]1CO ?
PrPC TRFRET: 2.5

How did N#Cc1nnn2c1nc(N)c1c(Cl)cccc12 do in these assays?
Mtb FBA inh: 14.4; PrPC TRFRET: -2.5

What do the screens show for `Cc1[nH]c2c(C)cccc2c1CCNC(=O)c1ccc2c(c1[N+](=O)[O-])C(=O)c1ccccc1C2=O`?
Mtb FBA inh: -1.5; BJeLR viability: -1.2; PrPC TRFRET: -34.2; GDH-TPI counter-1: 4.1; RecA intein inh: 8.5

What do the screens show for `Cc1ccccc1N(C(=O)c1snc(C(N)=O)c1N)C(C(=O)NCc1ccccc1)c1ccc(O)cc1` (stereo unspecified)?
Mtb FBA inh: 42.6*; BJeLR viability: -5.0; PrPC TRFRET: 2.7; GDH-TPI counter-1: 12.6; RecA intein inh: -3.4; Mtb FBA inh conf: 10.1; GDH-TPI counter-2: 4.3

What do the screens show for `COc1ccc(-c2nc3cc([N+](=O)[O-])ccc3o2)cc1`?
Mtb FBA inh: -0.1; BJeLR viability: 9.3; PrPC TRFRET: 6.4; GDH-TPI counter-1: 1.6; RecA intein inh: -1.5

How did O=C(CCCCCCCCC(=O)N/N=C/c1ccco1)N/N=C/c1ccco1 do in these assays?
Mtb FBA inh: 0.1; BJeLR viability: -8.9; PrPC TRFRET: 8.7; GDH-TPI counter-1: 9.3; RecA intein inh: -0.4

Results for Cc1cc(C)c2c(n1)nn1c(C)c(CCC(=O)NCc3ccco3)c(C)nc21 ?
Mtb FBA inh: 30.2*; BJeLR viability: 8.3; PrPC TRFRET: -5.0; GDH-TPI counter-1: 1.9; RecA intein inh: -3.0; Mtb FBA inh conf: 71.2*; GDH-TPI counter-2: 47.6*

Results for COc1cccc(-c2ccc(C#N)c(OC(=O)c3ccc(Cl)cc3)n2)c1 ?
Mtb FBA inh: 95.1*; BJeLR viability: -5.5; PrPC TRFRET: -5.7; GDH-TPI counter-1: 21.3; RecA intein inh: -2.8; Mtb FBA inh conf: 135.3*; GDH-TPI counter-2: 106.1*

Results for O=C(CSc1nc2sc3c(c2c(=O)n1-c1ccc(Cl)cc1)CCC3)Nc1ccc(C(=O)O)cc1 ?
PrPC TRFRET: 2.9

What do the screens show for `Cc1nc2c3cnn(-c4ccc(C)c(C)c4)c3ncn2n1`?
Mtb FBA inh: 38.1*; BJeLR viability: 8.9; PrPC TRFRET: -7.9; GDH-TPI counter-1: 6.6; RecA intein inh: 1.6; Mtb FBA inh conf: 118.6*; GDH-TPI counter-2: 96.0*

Results for C[C@@H]1ON(C)[C@H]2C[C@H]3c4[nH]c5c(-c6ccccc6)cccc5c4CCN3C[C@@H]12 ?
PrPC TRFRET: 0.2

What do the screens show for `O=C(Nc1ccc(S(=O)(=O)Nc2ncccn2)cc1)c1ccccc1NS(=O)(=O)c1ccc(F)cc1`?
Mtb FBA inh: 72.6*; BJeLR viability: -9.1; PrPC TRFRET: 0.1; GDH-TPI counter-1: 5.0; RecA intein inh: 0.0; Mtb FBA inh conf: -4.4; GDH-TPI counter-2: -4.4

What do the screens show for `C#CCNC(=O)C[C@H]1C[C@@]2(C(=O)OC)C(=C[C@H](C3CCCC3)O[C@@H]2C)N(Cc2ccccc2)C1=O`?
PrPC TRFRET: 4.4

Results for COc1ccc(-c2nnc(-c3ccc(C)cc3)o2)cc1 ?
Mtb FBA inh: 62.4*; BJeLR viability: -10.1; PrPC TRFRET: 6.5; GDH-TPI counter-1: -2.1; RecA intein inh: 2.8; Mtb FBA inh conf: 7.4; GDH-TPI counter-2: -4.0

What do the screens show for `C[C@H](O)[C@@H]1C(=O)N2CCc3c([nH]c4ccccc34)[C@@H]2C[C@@H]1N(C)C(=O)Nc1ccccc1`?
Mtb FBA inh: 27.6*; PrPC TRFRET: -7.2; GDH-TPI counter-1: -4.3; Mtb FBA inh conf: 52.1*; GDH-TPI counter-2: 41.5*

What do the screens show for `CCc1cc(=O)oc2c(C)c(OCC(=O)N3CCC(C(=O)O)CC3)ccc12`?
Mtb FBA inh: 37.7*; BJeLR viability: -0.9; PrPC TRFRET: 5.1; GDH-TPI counter-1: 14.7; RecA intein inh: 2.4; Mtb FBA inh conf: -6.7; GDH-TPI counter-2: -9.4

Results for CCC(=O)Nc1cccc(-c2nc3ccccc3c(=O)o2)c1 ?
Mtb FBA inh: 4.5; BJeLR viability: -9.7; PrPC TRFRET: -3.4; GDH-TPI counter-1: 8.6; RecA intein inh: -1.4

What do the screens show for `Cc1cc(O)ccc1Nc1nc(-c2cccnc2)cs1`?
Mtb FBA inh: 0.7; BJeLR viability: -0.9; PrPC TRFRET: -9.8; GDH-TPI counter-1: 17.4; RecA intein inh: 2.0

What do the screens show for `O=C1CSC(=S)N1N=Cc1c(F)cccc1Cl`?
Mtb FBA inh: 0.2; PrPC TRFRET: 0.7; GDH-TPI counter-1: 8.8

Results for COC(=O)c1c(NC(=O)C2C3CCC(O3)C2C(=O)O)sc2c1CCCCCC2 (stereo unspecified) ?
Mtb FBA inh: 60.8*; BJeLR viability: -0.5; PrPC TRFRET: 4.7; GDH-TPI counter-1: 5.6; RecA intein inh: -4.5; Mtb FBA inh conf: 95.4*; GDH-TPI counter-2: 77.5*

How did Cc1c[nH]c2cccc(-c3ccc(Cl)cc3Cl)c12 do in these assays?
PrPC TRFRET: 3.5

Results for CC1=CC(c2ccccc2)n2nc(N3C(=O)CCC3=O)nc2N1 (stereo unspecified) ?
Mtb FBA inh: 104.4*; BJeLR viability: -25.8; PrPC TRFRET: -4.4; GDH-TPI counter-1: 3.5; RecA intein inh: -17.2; Mtb FBA inh conf: 73.8*; GDH-TPI counter-2: 41.4*

High-throughput results: PubChem BioAssay, several laboratories
